Records with an inconclusive call do not appear. Calls of active or inactive are those of the source. Calls follow the shape of the dose curve; as a rule, active = well fitted cell-killing curve with a large enough effect; inconclusive = small, poorly fitted or top-dose-only effect; inactive = no such curve, though single readings can be large or run the other way.
test: Cell Viability - LYMP2-001 (AID 921); settings: LYMP2-001 lymphoblastoid cell viability; series mostly up to 92.2 µM; activity change, negative = cytotoxic: at the top concentration;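 also: cells exposed to compound for 24 h at 37 °C; nearly all actives have a fitted effect of over 70% in size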;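 as to activity change, negative = cytotoxic: 0% = DMSO only and full inhibition = tetraoctylammonium bromide control wells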
Description: NIH Chemical Genomics Center [NCGC]
NIH Molecular Libraries Screening Centers Network [MLSCN]
National Institutes of Environmental Health Sciences [NIEHS]
National Toxicology Program [NTP]
We have developed a 1536-well cell-based assay for quantitative high throughput screening (qHTS) against a number of cell lines to determine in vitro cytotoxicity of small molecules. This particular assay uses a human lymphoblastoid cell line (LYMP2-001) purchased from Coriell Institute for Medical Research.
NCGC Assay Protocol Summary:
The CellTiter-Glo luminescent cell viability assay (Promega) is a homogeneous method to measure the number of viable cells in culture. The end point readout of this assay is based on quantitation of intracellular ATP, an indicator of metabolic activity, using the luciferase reaction. Luciferase catalyzes the oxidation of beetle Luciferin to oxyluciferin and light in the presence of ATP. The luminescent signal is proportional to amount of ATP present.
Using the CellTiter-Glo luminescent cell viability assay, the amount of cellular ATP was measured in the lymphoblastoid cell line with complete culture medium following compound treatment for 24 hours. The assay was performed in opaque white Kalypsys 1536-well plates. In the screen, tetraoctylammonium bromide was used as positive control. Library compounds were measured for their ability to cause acute toxicity in the cell line, as reflected by a decrease in intracellular ATP levels, in a concentration-dependent manner. […] AC50 values were determined from concentration-response data modeled with the standard Hill equation.
qHTS protocol for CellTiter Glo lymphoblastoid cellular assay
[Step] [Parameter] [Value] [Description]
1. Reagent; 5 uL; 2500 lymphoblastoid cells/well
2. Time; 5 hr; 37 C incubation
4. Controls; 23 nL; Tetraoctylammonium bromide 6.4pM to 92 uM
5. Time; 24 hr; 37 C incubation
6. Reagent; 5 uL; CellTiter Glo reagent
7. Time; 30 min; Room Temperature
8. Detection; Luminescence; Viewlux plate reader
Keywords: cell viability, cytotoxicity, lymphoblastoid cell line, luminescence, NTPHTS, NTPHTS_NCGC, NIEHS, DSSTox, MLSMR, MLSCN, NIH Roadmap, qHTS, NCGC
Potency is read from the fitted curve at half-maximal effect.

SMILES | activity change, negative = cytotoxic | Potency
CN(C)C(=O)Nc1ccc(Cl)cc1 | -7.83% (inactive) | 
CCCN(CCC)c1c([N+](=O)[O-])cc(C(F)(F)F)cc1[N+](=O)[O-] | -12.6% (inactive) | 
OCCCCO | 2.42% (inactive) | 
Nc1cc(Cl)cc(Cl)c1 | -17.4% (inactive) | 
O=C(O)C(Br)CBr (stereo not given) | -31.7% (inactive) | 
COc1ccc(C=O)cc1 | -9.34% (inactive) | 
Cl/C=C/Cl | -11.5% (inactive) | 
Oc1cc(Cl)c(Cl)c(Cl)c1Cl | 8.27% (inactive) | 
O=Cc1ccc(Cl)cc1Cl | -5.74% (inactive) | 
ClC(Br)Br | -20.3% (inactive) | 
CCCCC(=O)Cl | -12.7% (inactive) | 
Cc1ccc(N)c(C)c1 | -3.16% (inactive) | 
ClC=CCl | -20.5% (inactive) | 
Cc1cc(C)cc(OP(=O)(Oc2cc(C)cc(C)c2)Oc2cc(C)cc(C)c2)c1 | -9.91% (inactive) | 
C=C(Cl)CCl | -5.2% (inactive) | 
O=[N+]([O-])c1ccc(Cl)c(Cl)c1Cl | -2.59% (inactive) | 
Nc1cccc(Cl)c1 | -10% (inactive) | 
CN1CSC(=S)N(C)C1 |  | 12.6 µM (active)
CC(=O)[O-].CC(=O)[O-].CC(=O)[O-].[Cr+3] | -9.23% (inactive) | 
CN=C=O | -16.1% (inactive) | 

SMILES | activity change, negative = cytotoxic | Potency
N#C/C(N)=C(/N)C#N | 0.117% (inactive) | 
CC(C)OS(C)(=O)=O | -9.43% (inactive) | 
O=[N+]([O-])c1cc(Cl)c(Cl)cc1Cl | -14.6% (inactive) | 
Nn1cnnc1 | -16.2% (inactive) | 
COc1cc(-c2ccc(N)c(OC)c2)ccc1N | -12.5% (inactive) | 
CCCCCC[N+](=O)[O-] | -19.9% (inactive) | 
CCCCC#N | 4.79% (inactive) | 
ClC(Cl)Br | -8.73% (inactive) | 
Nc1ncc([N+](=O)[O-])s1 | 7.56% (inactive) | 
CCC#N | -10.2% (inactive) | 
CCOC(=O)C1OC1(C)c1ccccc1 (stereo not given) | -3.85% (inactive) | 
CCCCCCCCCCCOC(=O)c1ccccc1C(=O)OCCCCCCCCCCC | 2.04% (inactive) | 
Cc1cccc(N)c1C | -19.1% (inactive) | 
Nc1ccc(-c2ccccc2)cc1 | -4.74% (inactive) | 
COC(=O)c1ccccc1N | 6.98% (inactive) | 
OCCBr | -1.76% (inactive) | 
CCOP(=O)(OCC)OCC | 2.55% (inactive) | 
O=C(Cl)OCc1ccccc1 | 1.86% (inactive) | 
O=[N+]([O-])c1c(Cl)c(Cl)c(Cl)c(Cl)c1Cl | -5.75% (inactive) | 
O=C(O)CCl | -7.41% (inactive) | 

From PubChem BioAssay (NCATS)
